89 compounds from PubChem BioAssay AID449762 (Southern Research Specialized Biocontainment Screening …, 2010) can be followed below.

Hit rate of the full screen: of about 330,000 compounds, about 1,900 (0.58%) were called active. Inconclusive results (about 4%) are left out. Only a sample is shown. Measured potencies and affinities stand elsewhere. Values without a mark were called inactive. Cut-off read from the data, not from the text of the source: inconclusive = inhibition above about 70% without an active follow-up result; inactive = below that.

This assay can be described thus: M. tuberculosis growth inhibition, HTS (AID 449762).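 Note: bacterial growth assessed after seven days of incubation.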 The settings on record: M. tuberculosis H37Rv growth inhibition, 7H9 media; at 25 µM; active compounds read high.
Take `COc1ccc(-c2onc3ccc(C(=O)/C=C/N(C)C)cc23)cc1`: the inhibition was 6.78%.

Regarding `O=c1oc2ccccc2c(Nc2cccc3ccccc23)c1[N+](=O)[O-]`, the inhibition was 20.4%.

As for `O=c1oc2ccccc2c(Nc2ccc(O)cc2)c1[N+](=O)[O-]`, the inhibition is -6.31%.

As for `CCn1c(SCC(=O)Nc2ccc3c(c2)OCCO3)nnc1C1CC1`, the inhibition is -3.26%.

For `CC1Cc2cc(-c3csc(NC(=O)Cc4ccccc4)n3)ccc2N1S(C)(=O)=O` (centres undefined), the inhibition is 54.4%.

For `CCC(=O)Nc1nc(-c2ccc3c(c2)CC(C)N3S(C)(=O)=O)cs1` (centres undefined), the inhibition was 58.2%.

For `Cc1ccc(CCNC(=O)C2CCN(S(=O)(=O)c3ccc4c(c3)oc(=O)n4C)CC2)cc1`, the inhibition was -5.23%.

Turning to `Cc1cc(C)c(C(N)=O)c(SCC(=O)c2cc(C)c(C)cc2C)n1`, the inhibition is 5.89%.

Regarding `Cc1ccc(C(=O)CSc2nc(C)cc(C)c2C(N)=O)cc1`, the inhibition is 69%.

For `CN(C)c1oc(-c2ccc(Cl)cc2)nc1S(=O)(=O)c1ccccc1`, the inhibition is 3.09%.

`COc1ccc(CS(=O)(=O)CC(C)(O)c2ccc(Cl)cc2)cc1` (centres undefined): the inhibition is 8.74%.

Turning to `Cc1cc(C)n(-c2ccc(C(=O)OCC(=O)Nc3cc(S(C)(=O)=O)ccc3Cl)cc2)n1`, the inhibition is 9.43%.

`Cc1cc(C(=O)N/N=C/C(Cl)=C/c2ccccc2)c(C)o1`: the inhibition is 2.89%.

With `CC(/C=N\NC(=O)c1cc(C)oc1C)=C\c1ccccc1`, the inhibition is 5.28%.

Turning to `COC(=O)c1cc(NC(=O)c2ccc(-c3ccccc3)cc2)ccc1Cl`, the inhibition is -0.43%.

Consider `CC(C)c1ccc(C(=O)CSc2ncn[nH]2)cc1`, for which the inhibition is -3.26%.

On to `O=C(CSc1ncn[nH]1)NCc1ccc(Cl)cc1`, for which the inhibition was 23.7%.

Turning to `Cc1ccc2c(c1)Oc1ccc([N+](=O)[O-])cc1C(=O)N2`, the inhibition is 3.53%.

For `Cc1ccc2c(c1)Oc1ccc(NC(=O)CCCl)cc1C(=O)N2`, the inhibition was 11.1%.

Regarding `Cc1ccc(Cn2c(N)c(S(=O)(=O)c3cccs3)c3nc4ccccc4nc32)cc1`, the inhibition is -12%.

In the case of `COc1ccc(C(CNC(=O)COc2ccc(-c3ccccc3)cc2)N2CCOCC2)cc1` (centres undefined), the inhibition was -6.25%.

As to `N/C(=N\[N+](=O)[O-])N1CCN(C(=O)c2ccccc2)CC1`, the inhibition was -7.03%.

In the case of `Cc1ccc(S(=O)(=O)Nc2ccnc3ccccc23)cc1`, the inhibition was -5.18%.

In the case of `Cc1ccc(S(=O)(=O)Nc2cccc3ncccc23)cc1`, the inhibition was 0.6%.

As for `O=S(=O)(c1ccc(=S)[nH]c1)N1CCCC1`, the inhibition was -0.36%.

As to `CC(CCc1ccccc1)NC(=O)CCNC(=O)c1ccccc1Cl` (centres undefined), the inhibition was 0.74%.

For the compound `O=C(CCSCc1ccccc1F)NCc1cccnc1`, the inhibition was 12.2%.

Regarding `O=C(Nc1nc2c(s1)CCCC2)c1cc(-c2ccncc2)nc2ccccc12`, the inhibition was -5.59%.

For the compound `O=C(Nc1nc2c(s1)CCCC2)c1cc(-c2ccccc2)nc2ccccc12`, the inhibition is 65.5%.

Turning to `COc1ccc(-c2ccc3oc(-c4ccc(OC)cc4)c(C#CC4(O)CCCCC4)c3c2)cc1`, the inhibition is 61.2%.

Consider `COc1ccc(-c2oc3ccc(-c4ccc(OC)nc4)cc3c2-c2ccc(OC)cc2)cc1`, for which the inhibition was 3.96%.

Consider `CCC(C)(C)NC(=O)C(c1cccs1)N(C(=O)c1ccn[nH]1)c1cccc(OC)c1` (centres undefined), for which the inhibition is -8.05%.

Consider `CN1CCN(c2ccc([N+](=O)[O-])c(-n3nc(-c4ccccc4)c4ccccc4c3=O)c2)CC1`, for which the inhibition was 38.4%.

`Cc1nn(-c2cc(N3CCCC3)ccc2[N+](=O)[O-])c(=O)c2ccccc12`: the inhibition is -3.75%.

For `COc1cc(C=O)ccc1OCC(=O)N1CCOCC1`, the inhibition is -0.06%.

As for `CCc1nc2c(c(=O)[nH]1)C(CC)(CC)Cc1ccccc1-2`, the inhibition is 5.03%.

Consider `CCC1(CC)Cc2ccccc2-c2nc(CN3CCOCC3)[nH]c(=O)c21`, for which the inhibition was 51.6%.

For `O=C(Nc1cccc(S(=O)(=O)N2CCCC2)c1)c1cc(=O)[nH]c2ccccc12`, the inhibition was -4.61%.

As to `Cc1nc2ccc(NC(=O)c3ccccc3)cc2s1`, the inhibition was 3.89%.

For `Cc1nc2ccc(Oc3ccccc3)cc2s1`, the inhibition is 7.08%.

On to `Cn1c(=O)n(C)c2cc(NC(=O)c3cc4ccccc4o3)ccc21`, for which the inhibition was 6.91%.

As to `COc1ccc(-n2cc(CNCCCn3ccnc3)c(-c3ccccc3Cl)n2)cc1`, the inhibition was 13.2%.

In the case of `COc1ccc(-n2cc(CNCCc3nc(C)cc(C)n3)c(-c3ccccc3Cl)n2)cc1`, the inhibition was 68.4%.

In the case of `COc1ccc(OCCN2C(=O)c3ccccc3C2=O)c([N+](=O)[O-])c1`, the inhibition was -4.41%.

Take `COc1cc2[nH]c(C(=O)NCCc3ccccc3)cc2c(OC)c1OC`: the inhibition was 0.36%.

Consider `COC(=O)c1cnn(-c2ccc(C)c(C)c2)c1-n1cccc1`, for which the inhibition is 3%.

Consider `Cc1c(Cl)ccc2c1NC(=O)C21NC(CCC(N)=O)[C@H]2C(=O)N(c3ccc(Cl)cc3)C(=O)[C@H]21` (some centres undefined), for which the inhibition is -9%.

On to `Cc1c(Cl)ccc2c1NC(=O)[C@]21N[C@@H](CCC(N)=O)[C@H]2C(=O)N(c3ccc(F)cc3)C(=O)[C@H]21`, for which the inhibition was -5.78%.

Regarding `CC(=O)N(C)c1ccc(OCC(O)Cn2c(C)nc3ccccc32)cc1` (centres undefined), the inhibition was 0.96%.

In the case of `CCC(c1nnc(SCC(=O)Nc2cc(S(C)(=O)=O)ccc2Cl)n1Cc1ccccc1)N(C)C` (centres undefined), the inhibition was -14.3%.

Regarding `C=CCSc1n[nH]c(-c2ccc(OC)cc2)n1`, the inhibition is -6.49%.

Consider `C=CCSc1n[nH]c(-c2ccc(OCCC)cc2)n1`, for which the inhibition was 56.7%.

Turning to `Cc1ccc(NC(=O)c2ccc(OC(=O)COc3ccc(Cl)c(C)c3)cc2)cc1`, the inhibition is -2.96%.

`COc1ccc(Cc2[nH]n3c(=O)c(Cl)c(C)nc3c2-c2ccccc2)cc1`: the inhibition was 35.3%.

With `O=C(Cn1nc(CNc2ccc(Br)cc2)[n+]2c1CCCCC2)c1ccc([N+](=O)[O-])cc1`, the inhibition is 64.9%.

In the case of `O=C(Cn1nc(CNc2ccc(Cl)cc2)[n+]2c1CCCCC2)c1ccccc1`, the inhibition is 0.81%.

As for `CCCCN1C(=O)C(=O)N(c2ccccc2)C1=S`, the inhibition was 5.31%.

For `COC(=O)CN(C(=S)Nc1ccc(F)cc1)C1CC(=O)N(c2ccccc2)C1=O` (centres undefined), the inhibition was 5.39%.

As to `O=C(O)/C(=C\c1ccc2ccccc2c1)c1cccc2ccccc12`, the inhibition was 2.24%.

Take `CN1C(=O)/C(=C/c2ccccc2Cl)Sc2ccc(C(=O)N3CCCC3)cc21`: the inhibition is 69.8%.

In the case of `COc1ccc(/C=C2\Sc3ccc(C(=O)N4CCCC4)cc3N(C)C2=O)cc1OC`, the inhibition is 7.11%.

On to `Cn1ncc([N+](=O)[O-])c1C(=O)Nc1ccc(-c2nc3ccccc3o2)cc1`, for which the inhibition was 1.46%.

With `COc1ccc(/C=C/C(=O)NCCOc2ccc(C)cc2)cc1`, the inhibition is -2.38%.

For the compound `NC(=O)CC(NC(=O)c1ccccc1)c1ccc(NC2CCCC2)c([N+](=O)[O-])c1` (centres undefined), the inhibition is 0.75%.

In the case of `CN(C)CCCn1c2c(c(SCC(=O)Nc3cccc4ccccc34)nc1=O)CCC2`, the inhibition is 0.83%.

Take `Fc1cccc(CCN2CCNC[C@@H]2Cc2ccccc2)c1`: the inhibition is -4.28%.

With `c1ccc(C[C@H]2CNCCN2CCc2cccc3ccccc23)cc1`, the inhibition was 53.6%.

On to `CCOC(=O)N1CCC(NC(=O)C2CCN(S(=O)(=O)c3cnc[nH]3)CC2)CC1`, for which the inhibition is -6.34%.

Regarding `Cc1ccc(S(=O)(=O)N2CCN(C(=O)Cn3c(=O)oc4ccccc43)CC2)c(C)c1`, the inhibition was 3.86%.

For `CC(C)N(C(=O)[C@H]1CC(CC(=O)NCc2ccco2)C(=O)N2CCc3c([nH]c4ccccc34)[C@]12C)C(C)C` (some centres undefined), the inhibition is 2.78%.

As to `O=S(=O)(c1ccc(F)cc1)n1ccc2cccnc21`, the inhibition was 4.44%.

With `Nc1ccc(-c2nc3ccccc3o2)cc1`, the inhibition was 49%.

For the compound `Cc1nc2ccc(-c3nc4ccccc4o3)cc2[nH]1`, the inhibition was 8.75%.

In the case of `COc1ccc(/C=N/NC(=O)c2cc3c(ccc4ccccc43)o2)cc1OC`, the inhibition was 11.8%.

As for `Cc1ccc2nc(N3C(=O)C(O)=C(C(=O)c4ccco4)C3c3cccs3)sc2c1` (centres undefined), the inhibition is -7.92%.

With `Cc1ccc2nc(N3C(=O)C(O)=C(C(=O)c4cc5ccccc5o4)C3c3cccs3)sc2c1` (centres undefined), the inhibition is -1.99%.

With `COc1ccc(CNC(=O)c2cccc(NC3=NC4CS(=O)(=O)CC4S3)c2)cc1` (centres undefined), the inhibition is -9.1%.

As to `CC[n+]1ccccc1/C=C1\Sc2ccc(C)cc2N1C`, the inhibition is 6.67%.

Take `CCN1/C(=C/C=C/C=C/C=C/c2sc3ccccc3[n+]2CC)Sc2ccccc21`: the inhibition was 5.11%.

Consider `Cc1cc(C)n(-c2ccc(Cl)c(C(=O)OCC(=O)N3CCCCC3C)n2)n1` (centres undefined), for which the inhibition was -1.17%.

For `C/C(=N\NC(=O)c1nnn(-c2nonc2N)c1CN(C)c1ccccc1)c1ccc(O)cc1`, the inhibition was -0.5%.

Take `C/C(=N\NC(=O)c1nnn(-c2nonc2N)c1CN(C)c1ccccc1)c1ccccc1O`: the inhibition is 12.9%.

For the compound `Cc1ccc(C)c(OC(=O)C2CSC3(C)CCC(=O)N23)c1C` (centres undefined), the inhibition was -8.22%.

With `Cc1ccc(NS(=O)(=O)c2ccc(Cl)c(C(=O)Nc3ccccc3-c3nc4ccccc4[nH]3)c2)cc1C`, the inhibition is 4.41%.

With `CCC(NC(=O)c1ccccc1NC(=O)c1ccco1)C(=O)NNC(=O)c1ccc(OC)cc1` (centres undefined), the inhibition is -4.34%.

On to `O=C(Nc1cc(Cl)cc(Cl)c1)C1C2C=CC3(O2)C1C(=O)N(CCCN1CCOCC1)C3C(=O)NC1CCCCC1` (centres undefined), for which the inhibition is -1.97%.

As to `CCOC(=O)Cn1c(Br)nc2c1c(=O)[nH]c(=O)n2C`, the inhibition is 2.17%.

`Cc1ccc(C2C(C#N)=C(N)Oc3n[nH]c(C)c32)cc1` (centres undefined): the inhibition was 2.2%.

For `Cc1[nH]nc2c1C(c1ccc(-c3ccccc3C#N)o1)C(C#N)=C(N)O2` (centres undefined), the inhibition is 16.8%.
